From PubChem BioAssay (EPA / NIEHS)
“And” between values parts separate entries of the source, which are not always exact repeats. Equal entries are not always repeated. Where a structure was tested more than once in an assay, its records may differ in their call. The source made the active and inactive calls. Rule for the calls, unless noted: active = hit-call score of the fitted dose curve at least 0.9, where 1 is the maximum; inactive = score below 0.9.

What was measured:
DIO2 (gene 1734) = assay: CCTE_GLTED_hDIO2: CCTE's human Deiodinase 2 (DIO2) Inhibition Assay, Great Lakes Toxicology and Ecology Division (GLTED) Lab (AID 2284050; active = hit-call score of the fitted dose curve at least 0.9, where 1 is the maximum)
In short: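 Inhibition is judged by reduced iodide release: uninhibited human DIO2 frees iodide from substrate over 3 h, measured afterward by Sandell-Kolthoff colorimetry. Iodinated chemicals or nitrite, iron and thiocyanate may interfere.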

DIO3 (gene 1735) = assay: CCTE_GLTED_hDIO3: CCTE's human Deiodinase 3 (DIO3) Inhibition Assay, Great Lakes Toxicology and Ecology Division (GLTED) Lab (AID 2284055; active = hit-call score of the fitted dose curve at least 0.9, where 1 is the maximum;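 for AC50: potency is for inhibition seen as loss of released iodide signal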)
In short: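 Human type 3 deiodinase, expressed via adenovirus system, was exposed to test chemicals for 3 hours in a cell-free format. Released iodide was then determined spectrophotometrically by Sandell-Kolthoff; plates ran in triplicate.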

[1] = CCTE_Shafer_MEA_dev_burst_duration_mean: CCTE's Neural Network Formation Assay for Mean Burst Duration, Shafer Lab (AID 2284045);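 for AC50: curve fitted for loss meaning shorter burst duration than DMSO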
In short: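 Network-formation assay in primary rat cortical neurons; treatment spans twelve days of development. Mean burst duration per well is integrated by trapezoidal AUC and fitted in the loss-of-signal direction against DMSO baseline.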

[2] = CCTE_Shafer_MEA_dev_inter_network_spike_interval_mean: CCTE's Neural Network Formation Assay for Mean Inter-network Spike Interval, Shafer Lab (AID 2284047);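 for AC50: potency for a decrease in mean inter-network spike interval below DMSO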
In short: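 Primary rat cortical neurons on 16-electrode MEA wells, exposed from plating day 0 through DIV 12, compound renewed at DIV 5 and 9 media changes. Mean interval between network-spike peaks recorded DIV 5, 7, 9, 12; collapsed as trapezoidal AUC, fitted downward versus DMSO.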

[3] = CCTE_Shafer_MEA_dev_network_spike_number: CCTE's Neural Network Formation Assay for Number of Network Spikes, Shafer Lab (AID 2284048);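 note: synchronized bursts across electrodes counted on days 5 7 9 12 and integrated as AUC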;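 for AC50: fit as a loss of signal meaning fewer network spikes than DMSO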
In short: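 Extracellular recordings from 16-electrode wells track network formation in rat cortical cultures under continuous treatment from plating. The endpoint is network spike number, expressed as AUC across DIV 5–12 relative to DMSO vehicle.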

[4] = CCTE_Shafer_MEA_dev_network_spike_peak: CCTE's Neural Network Formation Assay for Mean Number of Electrodes in Network Spike, Shafer Lab (AID 2284049);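 for AC50: fitted for loss of signal meaning fewer electrodes in network spikes than DMSO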
In short: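 Continuous 12-day exposure of rat cortical cultures, starting at plating, on MEA plates. Endpoint: electrodes participating in network-spike peaks, AUC across DIV 5–12, DMSO as negative control.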

[5] = CCTE_Shafer_MEA_dev_spike_duration_mean: CCTE's Neural Network Formation Assay for Mean Spike Duration, Shafer Lab (AID 2284051);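 note: mean network spike duration pooled as area under curve over DIV 5 to 12 recordings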;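 for AC50: potency for a decrease in mean network spike duration versus DMSO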
In short: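 Primary rat cortical neurons on 16-electrode MEA wells (PEI-coated, laminin in plating drop), exposed from plating through DIV 12 with compound renewed at DIV 5 and 9. Mean network-spike duration recorded DIV 5, 7, 9, 12; trapezoidal AUC across days, DMSO baseline.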

[6] = CCTE_Shafer_MEA_dev_per_network_spike_spike_number_mean: CCTE's Neural Network Formation Assay for Mean Number of Spikes in a Network Spike, Shafer Lab (AID 2284053)
In short: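 Primary rat cortical neurons on 48-well, 16-electrode MEA plates were exposed from plating to DIV 12, with dosing renewed on DIV 5 and 9. Spikes per network spike (0.05 s peak window) were recorded on DIV 5, 7, 9 and 12 and collapsed as trapezoidal AUC versus DMSO.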

[7] = CCTE_Shafer_MEA_dev_per_network_spike_spike_percent: CCTE's Neural Network Formation Assay for Percent of Spikes in a Network Spike, Shafer Lab (AID 2284054)
In short: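 Developing networks of rat cortical neurons are dosed at day 0 and recorded extracellularly four times up to day 12. The endpoint is the area under the curve of percent spikes in network spikes, fitted in the negative direction relative to DMSO.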

[8] = UKN5_HCS_SBAD2_cell_viability: Viability Assessment in the University of Konstanz (UKN) Leist Lab Neurite Outgrowth Assay in human iPSC-derived immature Dorsal Root Ganglia Neurons (UKN5) (AID 2284056)
In short: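 iPSC-derived immature peripheral neurons (SBAD2) seeded on Matrigel with CHIR99021, SU5402 and DAPT, dosed 1 h later for 24 h. Viability from Hoechst H-33342 and calcein-AM live staining, high-content imaging; bidirectional fit versus DMSO.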

Measured: AC50

CCC(C)(NC(=O)c1cc(Cl)c(C)c(Cl)c1)C(=O)CCl (configuration not stated)
active: DIO2 (gene 1734) 13.2 µM | DIO3 (gene 1735) 41.2 µM

CNC(=O)CSP(=S)(OC)OC
inactive: [1] | [2] | [3] | [5] | [6]
active: [4] 50 µM and 15 µM | [5] 50 µM | [6] 50 µM | [7] 50 µM and 15 µM

Oc1cc(Cl)ccc1Oc1ccc(Cl)cc1Cl
inactive: [1] | [2] | [3]
active: [4] 9.85 µM | DIO2 (gene 1734) 84 µM | [5] 10 µM | [6] 9.32 µM | [7] 9.46 µM | DIO3 (gene 1735) 85.5 µM

CCOCN(C(=O)CCl)c1c(C)cccc1CC
active: DIO2 (gene 1734) 58.9 µM | DIO3 (gene 1735) 58.1 µM

CCC(C)(C)C(=O)OC1=C(c2ccc(Cl)cc2Cl)C(=O)OC12CCCCC2
not listed: DIO2 (gene 1734) | DIO3 (gene 1735) | [8]
inactive: all other assays above

CC1(C)C(C=C(Cl)Cl)C1C(=O)OC(C#N)c1ccc(F)c(Oc2ccccc2)c1 (configuration not stated)
inactive: [2]
active: [1] 2.04 µM and 8.68 µM and 7.93 µM | [3] 235 nM and 10.6 µM and 6.32 µM | [4] 10 µM and 11.1 µM and 15 µM | [5] 5.46 µM and 10.2 µM and 8.39 µM | [6] 3.15 µM and 12.1 µM and 11.9 µM | [7] 1.72 µM and 13.6 µM and 4.24 µM

O=C(O)COc1ccc(Cl)cc1Cl
active: [4] 50 µM
not listed: DIO2 (gene 1734) | DIO3 (gene 1735) | [8]
inactive: all other assays above

CC1(c2ccc(Oc3ccccc3)cc2)OC(=O)N(Nc2ccccc2)C1=O (configuration not stated)
inactive: [1]
active: [2] 3.1 µM | [3] 3.39 µM | [4] 5.73 µM | [5] 3.17 µM | [6] 4.26 µM | [7] 2.47 µM

O=S1OCC2C(CO1)C1(Cl)C(Cl)=C(Cl)C2(Cl)C1(Cl)Cl (configuration not stated)
inactive: [1] | [2]
active: [3] 5.95 µM | [4] 8.02 µM | [5] 8.4 µM | [6] 8.24 µM | [7] 4.76 µM

CC[C@H](C)[C@H]1O[C@]2(C=C[C@@H]1C)C[C@@H]1C[C@@H](C/C=C(\C)[C@@H](O[C@H]3C[C@H](OC)[C@@H](O[C@H]4C[C@H](OC)[C@@H](O)[C@H](C)O4)[C@H](C)O3)[C@@H](C)/C=C/C=C3\CO[C@@H]4[C@H](O)C(C)=C[C@@H](C(=O)O1)[C@]34O)O2 (tested in a mixture with another compound)
active: [1] 1.34 nM and 0.41 nM | [3] 27.5 nM and 2.25 nM | [4] 16.4 nM and 2.37 nM | [5] 3.01 nM and 0.926 nM | [6] 6.69 nM and 2.06 nM | [7] 0.259 µM
inactive: [2] | [7]

COP(=O)(OC)OC=C(Cl)Cl
inactive: [1] | [2] | [3] | [4] | [5] | [6]
active: [3] 0.983 µM | [4] 2.87 µM | [5] 1.45 µM | [6] 1.94 µM | [7] 1.99 µM

O=[N+]([O-])/N=C1\NCCN1Cc1ccc(Cl)nc1
active: [6] 15 µM
not listed: DIO2 (gene 1734) | DIO3 (gene 1735)
inactive: all other assays above

N#Cc1c(Cl)c(Cl)c(Cl)c(C#N)c1Cl
active: DIO2 (gene 1734) 5.63 µM | DIO3 (gene 1735) 0.404 µM

O=C(O)C(F)(F)C(F)(F)C(F)(F)C(F)(F)C(F)(F)C(F)(F)C(F)(F)F
inactive: [1] | [2] | [3] | [4] | [5] | [6] | [7]
active: [4] 13.9 µM | [8] 768 µM

ClC1C(Cl)C(Cl)C(Cl)C(Cl)C1Cl (configuration not stated)
not listed: DIO2 (gene 1734) | DIO3 (gene 1735)
inactive: all other assays above

COP(=S)(OC)Oc1ccc([N+](=O)[O-])cc1
inactive: [1] | [2] | [3] | [5] | [7]
active: [4] 23.4 µM | [6] 24.6 µM

CC(C)N(C(=O)COc1nnc(C(F)(F)F)s1)c1ccc(F)cc1
active: [4] 23.3 µM | [5] 24.5 µM | [6] 15 µM | [7] 15 µM
inactive: [1] | [2] | [3] | [4] | [5] | [6] | [7] | [8]

O=S(=O)(O)C(F)(F)C(F)(F)C(F)(F)C(F)(F)C(F)(F)C(F)(F)C(F)(F)C(F)(F)F
active: [4] 50 µM | DIO2 (gene 1734) 95 µM [middle of 4 runs] | [5] 50 µM | [6] 50 µM | [8] 770 µM
inactive: [1] | [2] | [3] | [4] | [5] | [6] | [7] | DIO3 (gene 1735)

Oc1ccc(Cl)cc1Cc1ccccc1
active: DIO2 (gene 1734) 132 µM | DIO3 (gene 1735) 158 µM
